HEK cytotox: HEK 293 cell cytotoxicity | HEK 293 viability, ATP luminescence (CellTiter-Glo), 48-72 h | Potency, µM (highest dose often 115 µM), without a hit: at the top dose activity change, negative = cytotoxicity, most hits filed as inhibitors | 6.6% of 94,000 active | AID 1345083; further: nearly all actives have a fitted effect of over 60% in size
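Luminescence from cellular ATP, measured with CellTiter-Glo, indicates HEK 293 viability. Cells plated at 250 cells/well are treated with compound for 48 or 72 hr at 37 degree Celsius before reagent addition.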
NPR1 antag: blocks ANP-stimulated signaling of human Npr1 receptor | HEK293 hNpr1 GloSensor cGMP, ANP-stimulated luminescence | 1.6% of 76,000 active | P16066 | AID 1347048 | Potency, µM (top dose mostly 46.3 µM), without a hit: at the top dose activity change, negative = inhibition, actives largely listed as inhibitors; calls by dose curve; further: nearly all actives have a fitted effect of over 60% in size
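HEK293 cells stably expressing human Npr1 and cGMP GloSensor pGS-40F, loaded 2 h with 2% GloSensor reagent, given compound 30 min at room temperature. Luminescence read before and 20 min after 0.1 nM hNppA.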
3T3 cytotox: NIH 3T3 cell cytotoxicity; NIH 3T3 viability, CellTiter-Glo ATP luminescence, 48-72 h; 4.3% of 94,000 active; AID 1345082; Potency, µM (series often up to 96.7 µM), inactives show at the top dose activity change, negative = cytotoxicity, most hits filed as inhibitors; further: nearly all actives have a fitted effect of over 55% in size
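Cytotoxicity was measured by CellTiter-Glo ATP luminescence after 48 or 72 h compound exposure at 37 °C. Mouse NIH 3T3 fibroblasts were seeded at 400 cells/well and dosed by 23 nL pin transfer.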
FLuc inh: Photinus pyralis luciferase inhibition; P08659; purified P. pyralis luciferase, luminescence, biochemical; Potency, µM (series often up to 115 µM), most hits filed as inhibitors; 2.5% of 76,000 active; AID 1347043; further: nearly all actives have a fitted effect of over 65% in size
Target sequence (P08659 whole entry, looked up): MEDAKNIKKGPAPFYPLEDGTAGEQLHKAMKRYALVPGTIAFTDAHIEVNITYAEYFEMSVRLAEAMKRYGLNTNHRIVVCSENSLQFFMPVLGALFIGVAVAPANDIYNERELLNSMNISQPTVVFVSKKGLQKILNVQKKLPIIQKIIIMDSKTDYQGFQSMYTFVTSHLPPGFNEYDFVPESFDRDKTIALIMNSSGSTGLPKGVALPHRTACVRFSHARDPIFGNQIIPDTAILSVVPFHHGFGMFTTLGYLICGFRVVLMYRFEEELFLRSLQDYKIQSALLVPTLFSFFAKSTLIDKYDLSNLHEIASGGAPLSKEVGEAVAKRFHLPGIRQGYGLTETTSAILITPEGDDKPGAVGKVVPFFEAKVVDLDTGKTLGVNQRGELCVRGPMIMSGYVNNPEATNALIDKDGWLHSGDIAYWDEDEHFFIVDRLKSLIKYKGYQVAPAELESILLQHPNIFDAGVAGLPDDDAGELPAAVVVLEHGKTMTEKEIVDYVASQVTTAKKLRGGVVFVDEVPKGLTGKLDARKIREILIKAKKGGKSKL
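Purified P. pyralis luciferase (10nM final) in 50mM Tris acetate pH 7.5, 10mM Mg acetate, 0.01% Tween-20, 0.05% BSA with 10uM D-luciferin and 10uM ATP. Compounds titrated qHTS. Luminescence imaged on CCD.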
Active calls of the source: *; i = inactive; ? = inconclusive; . = no result given; [ ] = remark or other dose. Only some compounds are listed: those with a hit (about 11% of all), similar ones and a draw of the others. Unless noted, the call rests on the fitted dose curve; in most records, active means well fitted curve in the direction sought with a large enough effect; inconclusive means small, poorly fitted or top-dose-only effect, or another doubt; inactive means no such curve, though single readings can be large; an effect the other way counts as inactive or inconclusive. On the % scale 0 is the no-effect control and ±100 the full control effect; potency means the concentration at half of the fitted maximal effect.

SMILES	HEK cytotox	NPR1 antag	3T3 cytotox	FLuc inh
CN(C)C(=O)Cc1c[nH]c2ncc(-c3cccnc3)cc12	-29%[230 µM]	-1%[70.6 µM]	25µM*	i
Cc1noc(C)c1S(=O)(=O)N1CCOC[C@H](Oc2ccc(C(F)(F)F)cc2)C1	63µM*	-21%[70.6 µM]	?	i
O=C1CC(c2ccccc2)N(C(=O)CNC(=O)c2nccc3ccccc23)CCCCCCN1 (stereo not drawn)	?	5%	?	i
CNC(=O)C1CCN(C(=O)c2ccc(-c3ccccc3OC)cc2)CC1	i	.	-2%	.
O=C(C1CCC1)N1CCC2(CC1)CC(Cc1nc(C3CC3)no1)CCO2 (stereo not drawn)	?	-17%	?	i
O=c1cc(N2CCOCC2)oc2c(NCC3CCOCC3)nccc12	-9%[172 µM]	1%[70.6 µM]	28µM*	i
CC(C)(C)c1ccc(-c2cc(C[C@H]3CNCC[C@H]3CC(=O)N3CCOCC3)no2)cc1	25µM*	3%[70.6 µM]	?	i
CC(C)C(C(=O)N1CCC2(CC1)CN(C)CCN2C)c1ccc(Cl)cc1 (stereo not drawn)	-7%	1%	-12%	i
COCc1ccc2c(c1)c(OC(C)(C)C(=O)NC1CC1)nn2CCC(C)C	?	?	?	i
COc1ccccc1NC(=O)Nc1cccc(-c2ccc(N3CCCCC3)nn2)c1	?	?	?	0.71µM*
O=C(Cn1cccc1-c1nc(-c2ccc(F)cc2)no1)Nc1ccc(F)cc1	?	-16%	?	i
Cc1c(-c2ccc(F)cc2)[nH]c2ccc(CNC(=O)CCN3CCCO3)cc12	32µM*	?	?	25µM*
O=C(NCc1ccccc1)C1CN(C2CCCCC2)C(=O)N1 (stereo not drawn)	-5%[172 µM]	.	-2%[138 µM]	.
COc1ccccc1-c1ccc(C(=O)N2CCC(NC(=O)N(C)C)CC2)cc1	0%	.	-14%	.
O=C(O)c1ccc(CN2Cc3[nH]cnc3C[C@H]2c2nc(-c3ccncc3)no2)cc1	-14%[172 µM]	5%[70.6 µM]	-3%[174 µM]	i
COc1ccc(CC(=O)NC2CCCN(Cc3ccc(-c4cc(C)cc(C)c4)cc3)C2)cc1 (stereo not drawn)	22µM*	.	18µM*	.
Cc1[nH]cnc1CN1CCCC(C(=O)Nc2ccc(-c3cccc(F)c3)cc2)C1 (stereo not drawn)	25µM*	6%	?	i
O=C(NCc1ccccc1)[C@@H]1Cc2nc[nH]c2CN1Cc1ccc(Cl)cc1	?	-11%[70.6 µM]	?	i
O=C(C1CCCC1)N1CCCC(n2cc(-c3nc(-c4ccccc4)no3)nn2)C1 (stereo not drawn)	?	13µM*	?	?
O=C(C1CCCN(Cc2cccc(-c3ccc(F)cc3F)c2)C1)N1CCCC1 (stereo not drawn)	28µM*	.	?	.
O=C(NCc1ccccc1)c1ccc2nnc(-c3cccc(C(F)(F)F)c3)n2c1	35µM*	.	?	.
CC(C)CCNC(=O)CCC1CCCN(S(=O)(=O)c2cccc(F)c2)C1 (stereo not drawn)	45µM*	.	?	.
COc1cccc(-c2ccc(CN3CCCC(NC(=O)c4ccncc4)C3)cc2)c1 (stereo not drawn)	22µM*	.	?	.
COc1cccc(C(=O)N2CCCN(c3cc(-c4ccc(Cl)cc4)[nH]n3)CC2)c1	?	?	?	i
CN(C)S(=O)(=O)N1CCOC(c2ccc(Cl)c(Cl)c2)C1 (stereo not drawn)	?	-15%	?	i
SMILES	HEK cytotox	NPR1 antag	3T3 cytotox	FLuc inh
CC(C)C1=NOC2(CCN(Cc3ccc(F)cc3)C2)C1 (stereo not drawn)	-11%[172 µM]	.	-5%[138 µM]	.
COc1ccccc1-n1c(=O)c(C(=O)NCc2cccs2)nc2cccnc21	0%	.	-10%	.
CCc1ccc(NC(=O)N2CCCC(c3noc(COc4ccccc4F)n3)C2)cc1 (stereo not drawn)	?	?	?	2.2µM*
CCOc1ccc(NC(=O)Cn2cccc2-c2nc(-c3ccccc3)no2)cc1	28µM*	-4%	?	i
CCOc1nccn2c(-c3ccc(CNc4ccc(OC)nc4)cc3)cnc12	?	-14%[70.6 µM]	?	22µM*
COc1ccc(C(=O)N[C@@H]2CN(Cc3cccnc3)C[C@H]2CN(C)C)cc1F	?	3%	?	i
Cc1nn(-c2ccc(F)cc2)c(Oc2cccc(F)c2)c1CCC(=O)N(C)C(C)C	50µM*	-17%	?	i
S=C(Nc1cccc2ccccc12)N[C@H]1CO[C@H]2[C@@H]1OC[C@H]2OCc1ccccc1	63µM*	?	?	i
O[C@@H]1C[C@@H](c2nc(-c3ccc(F)cc3)no2)N(Cc2ccc(F)cc2)C1	100µM*	-5%[70.6 µM]	?	i
Cc1cc(-c2ccc(F)c(C(N)=O)c2)cc(C(C)(C)C)c1	45µM*	11%	?	i
C#CCNC(=O)c1nc(-c2cccnc2)c2cnccn12	?	13%[70.6 µM]	-22%[138 µM]	i
CN(C)C(=O)NC1CCN(C(=O)c2ccc(-c3ncccc3C#N)cc2)CC1	-4%	.	-6%	.
O=C(NCC(F)(F)F)C1CCN(Cc2ccccc2-c2ccccc2F)CC1	-17%	.	-22%	.
CC(=O)Nc1cccc(-c2nc(-c3c(C)noc3C)cc3c2cc(C)n3CCN(C)C)c1	79µM*	7%[70.6 µM]	?	i
O=C(NCc1cccs1)c1ccc2nnc(Cc3ccc(Cl)cc3)n2c1	45µM*	.	?	.
CC1(COc2cccnc2)COc2ccc(C(=O)Nc3cccc(Cl)c3)cc2N1 (stereo not drawn)	22µM*	28µM*	?	?
COc1ccc(N2CC(c3noc(-c4ccc(C(C)(C)C)cc4)n3)CC2=O)cc1OC (stereo not drawn)	40µM*	?	?	?
Cc1cccc(CN2CCc3ncc(C(=O)NCCC(C)C)n3CC2)c1	40µM*	-8%[70.6 µM]	?	i
CC(C)(C)c1nnc2ccc(C(=O)NC3CC3)cn12	-2%[172 µM]	.	0%[138 µM]	.
COc1ccc(OCC2CN(Cc3cccs3)[S+](=O)([O-])c3cnccc3O2)cc1 (stereo not drawn)	?	.	-26%[46.1 µM]	.
Cc1ccc(F)cc1CC(=O)N1C[C@@H](CN2CCOCC2)[C@@H](CO)C1	2%	-1%	-13%	i
Cc1cccc(-c2ocnc2C(=O)N2C[C@@H](Oc3ccccc3)C[C@H]2C(=O)N2CCCC2)c1	?	3%	-28%	i
CCC(=O)N1CCc2c(C(=O)NCc3ccccc3F)cccc21	-5%	-3%	?	i
COc1ccc(-c2cc3c(=O)n(CCNC(=O)c4ccsc4)ccn3n2)cc1	?	-24%	-20%	4.5µM*
COc1ccc(-c2cc(CC3(NCc4ccccc4)COC3)no2)cc1	100µM*	5%[70.6 µM]	?	i

Bioassay records: PubChem BioAssay, National Center for Advancing Translational Sciences (NCATS)
